{"source": "PubChem BioAssay AID463173", "about": "(ICCB-Longwood Screening Facility, Harvard Medical School, 2010)", "note": "About 1,700 (3.3%) of roughly 52,000 compounds were called active. This excerpt belongs to a sample that is enriched for actives. Unmarked numbers belong to inactive results. No stated cut-off is given here; in the data, active means survival mostly below about 52% (no sharp cut-off); inactive means mostly above about 56%.", "data": [{"tested_on": "Wild type", "experiment": "growth inhibition of S. aureus wild type versus tarO mutant, primary screen, teichoic acid synthesis inhibitors, RN4220, OD600 (AID 463173)", "conditions": "S. aureus RN4220 wild type/DeltatarO growth, OD600, 18 h, active compounds read low, screened at 18.75 µg/mL (by protocol)", "values": [{"smiles": "Nc1ccc2nc(SCCOc3ccccc3)sc2c1", "survival": "108%"}, {"smiles": "COc1ccc2c(c1)c1c(c(=O)n(Cc3ccccc3)c(=O)n1CC(=O)Nc1ccccc1F)n2C", "survival": "129%"}, {"smiles": "CCOC(=O)c1cccc(NC(=O)c2cc3c(-c4cccc(OC)c4)nn(C)c3s2)c1", "survival": "65%"}, {"smiles": "CCN(CC)C1=C(C(=O)c2ccccc2)NS(=O)(=O)c2ccccc21", "survival": "103%"}, {"smiles": "CCC(=O)N1CCc2cc(S(=O)(=O)NCCC(=O)Nc3ccc(CC)cc3)ccc21", "survival": "73%"}, {"smiles": "CC1=C(c2ccc(C)c(C)c2)S(=O)(=O)N=C1N1CCC(C(=O)N2CCC(C)CC2)CC1", "survival": "81%"}, {"smiles": "CC(C)CCNC(=O)CN1C(=O)CCn2nc(-c3cn(C)c4ccccc34)cc21", "survival": "87%"}, {"smiles": "CCOc1ccc(OCC)c(NC(=O)c2csc3c2CCCC3)c1", "survival": "-1% (active)"}, {"smiles": "Cc1ccc(CSc2ccc3nnc(CCNS(=O)(=O)c4ccc(C)cc4)n3n2)cc1", "survival": "82%"}, {"smiles": "CCOc1ccc(-c2cc3nc(C4CCN(C(=O)OC(C)(C)C)CC4)c(C(=O)Nc4ccc(C)c(F)c4)cn3n2)cc1", "survival": "86%"}, {"smiles": "CCCCC(=O)Nc1ccc(OCc2cc(=O)n3c(C)csc3n2)cc1", "survival": "87%"}, {"smiles": "Clc1ccc(NCc2nc3ccccc3n2CCOc2ccccc2)cc1", "survival": "74%"}, {"smiles": "Cc1ccc(/C=N/NC(=O)C2=NNC(=O)C2C)o1", "note": "(configuration not stated)", "survival": "107%"}, {"smiles": "COCCNC(=O)C(=O)Nc1c2c(nn1-c1ccccc1)CS(=O)(=O)C2", "survival": "76%"}, {"smiles": "COc1ccccc1CNc1nc2ccccc2c2nc(-c3cccnc3)nn12", "survival": "67%"}, {"smiles": "Cc1cc(C)cc(NC(c2nnc(-c3cccc(F)c3)o2)c2ccc(F)cc2Cl)c1", "note": "(configuration not stated)", "survival": "37%"}, {"smiles": "O=C(CCCn1c(=O)c2cccn2c2ccccc21)NCc1ccccc1Br", "survival": "55%"}, {"smiles": "Cc1cc(C)n2c(Nc3cccc(C(F)(F)F)c3)c(-c3ccsc3)nc2n1", "survival": "89%"}, {"smiles": "Cc1cc(C)n(-c2nc3cc(Cl)ccc3nc2Nc2ccc(C)c(F)c2)n1", "survival": "86%"}, {"smiles": "COc1cc(NC(=O)c2ccccc2)c(OC)cc1NC(=O)CN1CCCCC1", "survival": "109%"}, {"smiles": "CC(C)NC(=O)CSc1cn(CC(=O)N2CCCCCC2)c2ccccc12", "survival": "95%"}, {"smiles": "Cc1oc(-c2ccc(C(=O)NCc3ccccc3)cc2)nc1CN1CCc2ccccc21", "survival": "80%"}, {"smiles": "COc1cc(-c2nc(-c3cccc(Cl)c3)c(-c3ccccc3)[nH]2)cc(OC)c1OC", "survival": "143%"}, {"smiles": "COc1ccc(-c2noc(N3CCC(C(=O)N4CCN(c5ccccc5F)CC4)CC3)n2)cc1", "survival": "108%"}, {"smiles": "CCOC(=O)c1ccc(N=C2NC(=O)/C(=C/c3ccc(N4CCOCC4)cc3)S2)cc1", "survival": "107%"}, {"smiles": "COc1ccccc1OCCSc1nc(-c2ccc(C(C)(C)C)cc2)nc2cc(=O)[nH]n12", "survival": "22%"}, {"smiles": "CCc1cccc(NC(=O)c2cc3c(s2)-c2ccccc2OC3)c1", "survival": "86%"}, {"smiles": "Cc1ccc(C)c(CSc2nnc3[nH]c(=O)cc(-c4ccccc4)n23)c1", "survival": "86%"}, {"smiles": "COc1ccc(OC)c(NC(=O)N2CCC(CN3CCCCC3)CC2)c1", "survival": "70%"}, {"smiles": "O=C(Nc1ccccc1F)C(Cc1ccccc1)n1cccc1", "note": "(configuration not stated)", "survival": "85%"}, {"smiles": "CCNc1cc(N2CCN(C3CCCCC3)CC2)c2noc3c2c1C(=O)c1ccccc1-3", "survival": "84%"}, {"smiles": "CC(C)n1nnnc1SCC(=O)OC1CCCCC1", "survival": "127%"}, {"smiles": "COc1ccc(-c2cc(C(F)(F)F)nc(NCc3ccccc3)n2)cc1", "survival": "-5% (active)"}, {"smiles": "Cc1ccc(OCc2nc3ccccc3n2CCOc2ccc(Cl)cc2)cc1", "survival": "26% (active)"}, {"smiles": "N#Cc1c(-n2ncnc2-c2cccc(Cl)c2)sc2c1CCCCC2", "survival": "58%"}, {"smiles": "Cc1ccc(C)c(N2CCN(C(=O)c3cn(CC(C)C)c(=O)c4c3c3ccccc3n4C)CC2)c1", "survival": "17% (active)"}, {"smiles": "Cc1ccc(N2CCN(S(=O)(=O)c3ccc(F)c(C(=O)Nc4ccc(Cl)cc4Cl)c3)CC2C)cc1", "note": "(configuration not stated)", "survival": "-6% (active)"}, {"smiles": "CCn1ccc2cc(S(=O)(=O)N3CCCN(C(=O)NCC(=O)OC)CC3)ccc21", "survival": "128%"}, {"smiles": "COc1ccc(NCc2nc3ccccc3n2CCOc2ccccc2C)cc1", "survival": "4% (active)"}, {"smiles": "COc1cccc(NC(=O)NCc2ccc3c(c2)CCN3C(=O)c2ccccc2)c1", "survival": "64%"}, {"smiles": "CC(=O)Nc1ccc(NC(=O)c2c(C)nn(-c3ccccc3)c2-n2cccc2)cc1", "survival": "80%"}, {"smiles": "COc1ccc(C(C)=O)cc1CSc1nc(NCc2ccccc2)c2ccccc2n1", "survival": "85%"}, {"smiles": "COC(=O)c1ccccc1NC(=O)CSc1nnc2cc(C)c3cc(C)cc(C)c3n12", "survival": "72%"}, {"smiles": "CCOC(=O)c1cnc2ccc(C)cc2c1NCCc1ccc(OC)c(OC)c1", "survival": "117%"}, {"smiles": "CCOC(=O)c1cccc(NC(=O)N2Cc3ccccc3Oc3ncccc32)c1", "survival": "81%"}, {"smiles": "Cc1ccc(N2CCN(S(=O)(=O)c3cc(C(=O)Nc4cc(Cl)cc(Cl)c4)ccc3F)CC2C)cc1", "note": "(configuration not stated)", "survival": "71%"}, {"smiles": "CC(C)C(c1nnnn1Cc1ccccc1)N1CCCc2ccccc21", "note": "(configuration not stated)", "survival": "122%"}, {"smiles": "Cc1oc(-c2cccc(Cl)c2)nc1CN1CCC(C(=O)NCCc2ccc(Cl)cc2)CC1", "survival": "88%"}, {"smiles": "COc1ccc(C2=NS(=O)(=O)N(C)C(C(=O)Nc3cc(C)ccc3O)=C2)cc1OC", "survival": "69%"}, {"smiles": "CCOc1ccccc1NC(=O)c1c(NC(=O)COc2ccc(Cl)cc2)sc2c1CCCCC2", "survival": "75%"}, {"smiles": "CCOC(=O)c1c(C)n(-c2ccccc2)c2ccc(OC(=O)COc3ccc(Cl)cc3)cc12", "survival": "78%"}, {"smiles": "CC1C(=O)N2CCCc3cc(S(=O)(=O)N4CCC(C(N)=O)CC4)cc1c32", "note": "(configuration not stated)", "survival": "-3% (active)"}, {"smiles": "COc1ccc(Nc2oc(/C=C/c3ccccc3OC)nc2C#N)cc1", "survival": "86%"}, {"smiles": "CCOc1ccc(-n2c(SCC(=O)NCc3ccco3)nc3c([nH]c4ccccc43)c2=O)cc1", "survival": "10% (active)"}, {"smiles": "Cc1ccc(CNC(=O)c2ccc3c(c2)CCN3S(=O)(=O)c2ccccc2)cc1", "survival": "84%"}, {"smiles": "Cc1cccc(-c2nc3ccccc3o2)c1", "survival": "119%"}, {"smiles": "O=S(=O)(c1ccc(F)cc1)N(CC(O)Cn1c2ccccc2c2ccccc21)c1ccccc1", "note": "(configuration not stated)", "survival": "63%"}, {"smiles": "COc1ccc(Nc2cc(C(=O)NCc3ccccc3OC)c3ccccc3n2)cc1", "survival": "-6% (active)"}, {"smiles": "Oc1ccccc1-c1nc2cnccn2c1Nc1ccc(Cl)cc1", "survival": "-16% (active)"}, {"smiles": "COc1ccc(NC(=O)N(C(C)C)C2CCN(C(C)=O)CC2)c(OC)c1", "survival": "-4% (active)"}, {"smiles": "COc1ccc(S(=O)(=O)n2nc(C)c(S(=O)(=O)N3CCC(C)CC3)c2C)cc1OC", "survival": "81%"}, {"smiles": "COc1ccc(-c2cn3nc(SCC(=O)Nc4cc(C)cc(C)c4)ccc3n2)cc1", "survival": "68%"}, {"smiles": "COC(=O)c1ccc(Cl)cc1NC(=O)NCCc1c(C)nn(C)c1C", "survival": "55%"}, {"smiles": "O=C(CSc1nc2c([nH]c3ccccc32)c(=O)n1-c1ccccc1)N1CCc2ccccc21", "survival": "73%"}, {"smiles": "O=C(CSc1c2c(nc3ccc(Cl)cc13)CCCC2)N1CCN(c2ccc(Cl)cc2)CC1", "survival": "53%"}, {"smiles": "CCOCCCn1c(SCC(=O)NCc2ccccc2)nc2c(sc3ccccc32)c1=O", "survival": "-6% (active)"}, {"smiles": "CCOc1ccc(-c2nc(SCC(=O)Nc3ccc4c(c3)OCO4)c(-c3ccc(F)cc3)[nH]2)cc1", "survival": "98%"}, {"smiles": "N#Cc1ccccc1NC(=O)C(=O)NCCc1csc2nc(-c3cccc(F)c3)nn12", "survival": "81%"}, {"smiles": "CCOC(=O)c1c(NC(=O)/C=C/c2ccc(OCC)cc2)sc2c1CCC2", "survival": "139%"}, {"smiles": "COc1ccc(CNC(=O)Cc2c(C(=O)O)c(C)cn2C)cc1", "survival": "83%"}, {"smiles": "COc1ccc(-c2noc(N3CCN(c4cccc(Cl)c4)CC3)n2)cc1OC", "survival": "73%"}, {"smiles": "O=C(NCCC1=CCCCC1)c1ccc2c(c1)N(Cc1ccc(Cl)cc1)C(=O)c1ccccc1S2(=O)=O", "survival": "104%"}, {"smiles": "CCN(C(=O)c1cc2c(s1)-c1c(C)cccc1OC2)c1cc(C)ccc1C", "survival": "11% (active)"}, {"smiles": "Cc1ccc(NCc2cccn2-c2nnc(N3CCCCCC3)s2)cc1", "survival": "77%"}, {"smiles": "Cc1c(C(=O)OC(C)C)sc(NC(=O)C2c3ccccc3Oc3ccccc32)c1C(=O)OC(C)C", "survival": "87%"}, {"smiles": "O=C(COc1ccccc1Cl)OCc1cc(=O)n2nc(C3CCCCC3)sc2n1", "survival": "71%"}, {"smiles": "Cc1ccc(CCNC(=O)c2ccc(CSCc3ccc(C)cc3)o2)cc1", "survival": "65%"}, {"smiles": "COc1ccc(-c2nsc(NC(=O)C(C)Oc3ccc(Cl)c(C)c3)n2)cc1", "note": "(configuration not stated)", "survival": "67%"}, {"smiles": "COc1cccc(C(=O)c2cn(CC(=O)NCCc3ccccc3)c3nc(C)ccc3c2=O)c1", "survival": "64%"}, {"smiles": "COc1ccccc1N1CCN(C(=O)c2ccc(CS(=O)c3ccccc3C)o2)CC1", "note": "(configuration not stated)", "survival": "75%"}, {"smiles": "Cc1nc2nc(SCC(=O)NCCc3ccc(Cl)cc3)nn2c(C)c1Cc1ccccc1Cl", "survival": "80%"}, {"smiles": "COc1ccc(-c2nnc(C3CCN(C(=O)c4ccccc4F)CC3)o2)cc1", "survival": "85%"}, {"smiles": "O=C(/C=C(/O)c1cccnc1)C(F)(F)F", "survival": "86%"}, {"smiles": "COCCCNC(=O)CSc1nc2cc3c(cc2c(=O)n1CCCCCC(=O)NCc1ccc(OC)cc1)OCO3", "survival": "1% (active)"}, {"smiles": "CCc1ccc(Nc2ncnc3sc4c(c23)CCCC4)cc1", "survival": "68%"}, {"smiles": "Cc1ccc(Cn2c(=N)n(CC(=O)c3ccccc3)c3ccccc32)cc1", "survival": "107%"}, {"smiles": "COc1cc(NC(=O)Nc2nnc(N3CCCCCC3)s2)cc(OC)c1", "survival": "78%"}, {"smiles": "CC1(C)N=C(SCc2ccc(Cl)cc2)c2ccccc2N1", "survival": "143%"}, {"smiles": "CCc1ccc(N(CC(=O)NCC2CCCO2)S(C)(=O)=O)cc1", "note": "(configuration not stated)", "survival": "112%"}, {"smiles": "Cc1cccc(C)c1Nc1c(-c2ccccc2F)nc2cccc(C)n12", "survival": "7% (active)"}, {"smiles": "Fc1ccccc1C(NCCc1ccc(Cl)cc1)c1nnc(-c2ccccc2)o1", "note": "(configuration not stated)", "survival": "-1% (active)"}, {"smiles": "O=C(COc1ccc(Cl)cc1)OCc1cc(=O)n2nc(-c3cccs3)sc2n1", "survival": "-6% (active)"}, {"smiles": "Cc1cc(S(=O)(=O)Nc2ccc(O)c(Sc3nc4ccccc4s3)c2)ccc1Cl", "survival": "-2% (active)"}, {"smiles": "Cc1cc(=O)[nH]c(SCC(=O)N(c2ccccc2)c2ccccc2)n1", "survival": "103%"}, {"smiles": "Cc1cc(C)c(NS(=O)(=O)c2ccc3c(c2)CC(C)N3C(=O)C2CCC2)c(C)c1", "note": "(configuration not stated)", "survival": "64%"}, {"smiles": "CCc1ccc(NC(=O)CC(NCc2cccnc2)C(=O)O)cc1", "note": "(configuration not stated)", "survival": "74%"}, {"smiles": "CCc1ccccc1NC(=O)CN(c1cccc(C)c1C)S(C)(=O)=O", "survival": "72%"}]}]}
